From PubChem BioAssay AID504444 (National Center for Advancing Translational Sciences (NCATS), 2011)
Screen size: about 360,000 compounds; about 7,500 (2.1%) were called active. Where a call stands in place of a potency, no number is given. Inconclusive results (about 20%) are left out. The sample as a whole holds a higher share of actives than the screen did. Values without a mark were called inactive. Calls follow the shape of the dose curve; as a rule, active = well fitted inhibition curve with a large enough effect; inconclusive = small, poorly fitted or top-dose-only effect, or effect the other way; inactive = flat fitted curve, though single readings scatter.

Assay: Nrf2 qHTS screen for inhibitors; also: nearly all actives have a fitted effect of over 60% in size
Settings: A549 ARE-Fluc reporter, luciferase luminescence, 18-24 h; series mostly up to 46 µM
How it was run: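 Two sequential reads on A549 ARE_Fluc cells exposed to compound for 18-24 h: a CellTiter-Fluor fluorescence read for viability, then a luciferase luminescence read for Nrf2/ARE activity.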
Potency is read from the fitted curve at half-maximal effect.

SMILES | Potency | activity change, negative = inhibition
O=C(NCCCNc1ccc([N+](=O)[O-])cc1Cl)c1ccccc1F | inactive | –
Cc1ccc(S(=O)(=O)N2CCN(C(=O)COC(=O)/C=C/c3cccc(Cl)c3)CC2)c(C)c1 | inactive | –
O=C(NCCNc1ccccc1[N+](=O)[O-])c1ccccc1F | inactive | –
CCCCC[C@@H]1C=C(C(=O)O)[C@H](c2ccc(C#N)cc2)N1S(=O)(=O)c1ccc(C)cc1 | inactive | –
CC(C)(C)c1cc(C(=O)N/N=C/c2ccc([N+](=O)[O-])s2)n[nH]1 | 20.6 µM (active) | –
C=CCC[C@@H](Cc1ccc(F)cc1)C(=O)OC[C@@H](C)NC(=O)[C@H](CC=C)CC(=O)N(CCO)Cc1ccccc1 | inactive | –
CC1CCCCC1NC(=O)/C(C#N)=C/C=C/c1ccccc1[N+](=O)[O-] (configuration not stated) | 16.4 µM (active) | –
Cc1ccc(S(=O)(=O)N2C[C@@H]3CCCC[C@@H]3[C@@H](C)[C@H]2c2cn(Cc3ccccc3)c3ccc(F)cc23)cc1 | 2.91 µM (active) | –
Cc1ccc(S(=O)(=O)NC(=O)Nc2nc(-c3ccc(F)c(F)c3)cs2)cc1 | inactive | –
COC(=O)Cn1cc(C(=O)c2cccs2)c2ccccc21 | inactive | –
CCNC(=O)N(CC)C[C@H]1N[C@@](CC)(C(=O)OC)[C@H]2C(=O)N(Cc3ccccc3)C(=O)[C@@H]12 | inactive | –
COc1ccc(NC(=O)Cn2c(=O)n(CCC(C)C)c(=O)c3cccnc32)cc1Cl | inactive | –
COc1cc(C(=O)NCC(c2ccco2)N2CCCC2)ccc1OCc1ccccc1 (configuration not stated) | inactive | –
Cc1cc(C)cc(NS(=O)(=O)c2ccc(F)cc2)c1 | inactive | –
COc1cc(C(=O)NNC(=O)c2ccc(S(=O)(=O)N3CCCCC3)cc2)cc(OC)c1OC | inactive | –
CC(=O)N1c2ccc(S(=O)(=O)N3CCC(C(=O)NC4CCCCC4C)CC3)cc2CC1C (configuration not stated) | inactive | –
CCOC(=O)[C@H]1[C@H]2COc3ccc(Br)cc3[C@@H]2N2C(=O)CN(C)C(=O)[C@@]12C | inactive | –
COC(=O)c1ccc(CNC(=O)Cn2cc(C)c(=O)[nH]c2=O)cc1 | inactive | –
Cc1cc2n(n1)C(c1cc(C(C)(C)C)c(O)cc1O)Nc1ccccc1-2 (configuration not stated) | inactive | –
CCOc1ccccc1N(CC)C(=O)c1cc2ccc3cccnc3c2[nH]1 | inactive | –
COc1ccc(-c2ccc3c(c2)[C@@H]2C[C@H](N(C)S(=O)(=O)c4ccccc4)[C@H]([C@H](C)O)C(=O)N2CC3)cc1 | inactive | –
COc1ccc(N2C(=O)CS(=O)(=O)C23C(=O)N(Cc2ccc(C)cc2)c2ccccc23)cc1Cl (configuration not stated) | inactive | –
O=C(NCc1cccnc1)C(=O)NCC(c1cccnc1)N1CCN(c2ccccc2)CC1 (configuration not stated) | inactive | –
O=C(Nc1cccc(Cl)c1)OCc1ccccn1 | inactive | –
CCOc1ccc(S(=O)(=O)c2cn(Cc3ccccc3)c3ccc(OCC)cc3c2=O)cc1 | inactive | –

SMILES | Potency | activity change, negative = inhibition
COC(=O)c1ccccc1NC(=O)c1cc(-c2ccccc2O)no1 | inactive | –
O=C(c1ccccc1)N1CCN(C(=O)c2cc3nc(-c4ccccc4)cc(C(F)(F)F)n3n2)CC1 | 25.9 µM (active) | –
COc1ccc(OC)c(NC(=O)CN2CCCN(Cc3cc(C)ccc3C)S2(=O)=O)c1 | inactive | –
CCC(=O)N1CCc2cc(S(=O)(=O)NC(C(=O)Nc3ccc(C(C)=O)cc3)C(C)C)ccc21 (configuration not stated) | inactive | –
COc1ccccc1CNC(=O)c1ccc(CS(=O)(=O)c2ccccc2)o1 | inactive | –
COc1ccc(NC(=O)/C(N=Nc2cccc(S(=O)(=O)Nc3ccc(SC(F)F)cc3)c2)=C(\C)O)cc1 | inactive | –
Cc1ccc(C)c(N2CCN(C(=O)C3CCC(CNS(=O)(=O)c4cccs4)CC3)CC2)c1 (configuration not stated) | 18.4 µM (active) | –
CCc1ccc(NC(=O)CCCc2nnc3n(CCCOC)c(=O)c4sccc4n23)cc1 | inactive | –
COc1ccc(C(=O)NNC(=S)NC(=O)c2ccccc2[N+](=O)[O-])cc1 | inactive | –
CCOc1ccc(C(=O)c2cn(Cc3ccc(F)cc3)c3ccc(F)cc3c2=O)cc1 | inactive | –
C=CCn1c(C)cc(C2=NNC(=NCC)SC2)c1C | 16.4 µM (active) | –
O=C(N[C@H]1C/C=C\C(c2cccc(F)c2)N(Cc2ccccc2)C(=O)C1)OCC1c2ccccc2-c2ccccc21 (some centres not stated) | inactive | –
COc1ccc(S(=O)(=O)N2CCN(C(=S)NCC3CCCO3)CC2)cc1OC (configuration not stated) | inactive | –
Cc1nn(-c2nc(-c3ccccc3)cc(C(F)(F)F)n2)c(C)c1Cl | inactive | –
O=C(NCCCO)c1nn(-c2ccc(Cl)cc2)nc1CO | inactive | –
CCOc1ccc(Nc2nc3c(S(=O)(=O)c4cccc(Cl)c4)nnn3c3ccsc23)cc1 | 14.6 µM (active) | –
O=C(Cn1cc(SCc2ccccc2)c2ccccc21)N1CCCCC1 | inactive | –
COc1ccc(-c2nc(Cn3c(=O)cc(C)c4c(C)nn(-c5ccccc5)c43)c(C)o2)c(OC)c1 | inactive | –
O=C(CNS(=O)(=O)c1ccccc1)N1CCN(C(=O)c2ccco2)CC1 | inactive | –
O=C(NCc1ccccc1)c1cccc(NC(=O)N2CCSc3ncccc32)c1 | inactive | –
CC1CCCCN1S(=O)(=O)c1ccc(C(=O)Nc2nnc(-c3cccs3)o2)cc1 (configuration not stated) | 13 µM (active) | –
Cc1ccc(S(=O)(=O)c2nc(-c3cccs3)oc2N2CCCCC2)cc1 | inactive | –
COc1cccc(/C=N\NC(=O)C2=NNC(=O)C2C)c1O (configuration not stated) | inactive | –
CCCCOc1ccc(C(=O)N2CC(=O)Nc3ccc(Br)cc3C2c2ccc(F)cc2)cc1 (configuration not stated) | – | -25.1% [at 9.27 µM]
Cc1c(C(=O)N/N=C/c2ccccc2)[nH]c2c([N+](=O)[O-])cccc12 | inactive | –

SMILES | Potency | activity change, negative = inhibition
COc1ccccc1-c1noc(CSc2nnc(-c3ccccc3)n2-c2ccc(C)c(C)c2)n1 | inactive | –
O=S(=O)(c1ccc(Br)cc1)c1nc(-c2ccccc2)oc1NCc1cccnc1 | 20.6 µM (active) | –
Cc1nnc(N2CCC(C(=O)Nc3ccc(F)cc3)CC2)c2nn(-c3ccc(Cl)cc3)c(C)c12 | inactive | –
Cc1ccc(NC(=O)c2ccc(Cl)nc2)cc1S(=O)(=O)N1CCOCC1 | inactive | –
O=C(CN1C(=O)COc2ccc(S(=O)(=O)N3CCCCCC3)cc21)N1CCN(c2cccc(C(F)(F)F)c2)CC1 | inactive | –
Cc1ccc(OCC(=O)NCCCNC(=O)c2cccnc2)cc1C | 5.17 µM (active) | –
NC(=O)C1(Nc2ccc(-c3ccccc3)cc2)CCCC1 | inactive | –
CC(Nc1nc(C(F)(F)F)nc2ccccc12)c1cccs1 (configuration not stated) | inactive | –
O=C(CN1C(=O)NC2(CCCCCC2)C1=O)Nc1ccc([N+](=O)[O-])cc1 | inactive | –
Cc1oc2ccc(O)c(CN3CCCCC3)c2c1C(=O)Nc1cccc(C(F)(F)F)c1 | inactive | –
CCOc1ccc(S(=O)(=O)N2CCN(C(=S)NCC3CCCO3)CC2)cc1 (configuration not stated) | inactive | –
COC(=O)c1ccc(C2CC(=O)Nc3cc(OC)c(OC)cc32)cc1 (configuration not stated) | inactive | –
CCOc1ccccc1CNC(=O)c1ccc(-n2c(C)cc3c2CCC(C)C3)cc1 (configuration not stated) | inactive | –
CCCCn1c(SCC(=O)N2CCCC2=O)nc2cc(S(N)(=O)=O)ccc21 | inactive | –
C=CC[C@@H](CC(=O)N[C@H](CO)Cc1ccccc1)C(=O)N[C@H](C)COC(=O)[C@@H](CC=C)Cc1ccc(F)cc1 | inactive | –
Cn1nc(-c2ccccc2)c(CO)c1Sc1ccccc1 | 25.9 µM (active) | –
C[n+]1ccc(/C=C/c2c[nH]c3ccccc23)cc1 | 0.82 µM (active) | –
Cc1cccc(N2CCN(C(=O)c3cccc(N4C(=O)C5C6C=CC(C6)C5C4=O)c3)CC2)c1C (configuration not stated) | 18.4 µM (active) | –
COc1ccc(N2CCN(C(=O)CCSCc3ccccc3F)CC2)cc1 | inactive | –
Cc1onc(-c2c(Cl)cccc2Cl)c1C(=O)NNC(=O)c1c(-c2c(Cl)cccc2Cl)noc1C | inactive | –
CN1CCN(c2ccc(NC(=O)c3cc(Cl)c4c(c3)OCCO4)cc2)CC1 | inactive | –
O=C(Nc1ccc(N2CCOCC2)cc1)c1cccc(S(=O)(=O)N2CCOCC2)c1 | inactive | –
COc1cc(CNCCSc2nnnn2C)ccc1OCc1ccc(Cl)cc1Cl | inactive | –
CCc1cc2c(-c3ccccc3)cc(=O)oc2c2c1OCN(Cc1ccc(C)cc1)C2 | inactive | –
CC(C)C(NS(=O)(=O)c1cccs1)C(=O)Nc1nc(C(C)(C)C)cs1 (configuration not stated) | 18.4 µM (active) | –

SMILES | Potency | activity change, negative = inhibition
COc1ccccc1CNC(=O)C1CCN(S(=O)(=O)c2ccc3c(c2)CC(C)N3C(=O)C2CC2)CC1 (configuration not stated) | inactive | –
O=C(Nc1nc2c(F)cc(F)cc2s1)C1COc2ccccc2O1 (configuration not stated) | inactive | –
COc1ccc(CN2C(=O)C(NC(=O)c3cccc(C)c3)(C(F)(F)F)N=C2c2ccccc2)cc1 (configuration not stated) | inactive | –
Cc1ccc(-n2c(SCC(=O)N3c4ccccc4Sc4ccccc43)nnc2-c2ccncc2)cc1 | inactive | –
C=CCn1c(SCc2cccc(F)c2)nc2cc(C(=O)N3CCC(C(N)=O)CC3)ccc2c1=O | inactive | –
Cc1cc(-c2ccc(C)c(S(=O)(=O)NC(C)Cc3ccco3)c2)on1 (configuration not stated) | 18.4 µM (active) | –
CCN(Cc1ccccc1)C(=O)c1cn(-c2cccc(OC)c2)c(=O)c2ccccc12 | inactive | –
CN(Cc1cnccn1)C(=O)c1cc(COc2cccc(C(F)(F)F)c2)on1 | inactive | –
COc1ccc(C2Nc3ccc(NC(=O)COC(C)=O)cc3C(=O)N2Cc2ccccc2)cc1COc1ccc(NC(C)=O)cc1 (configuration not stated) | inactive | –
Cc1ccc(Nc2c(-c3ccc(N(C)C)cc3)nc3nc[nH]n23)cc1 | inactive | –
Cc1cn(COC/C=C/c2ccccc2)c(=O)[nH]c1=O | inactive | –
CCCCNc1nc2c(c(=O)n(C)c(=O)n2C)n1Cc1cccc(OC)c1 | 5.8 µM (active) | –
CNC(=O)N1c2ccccc2C=Cc2ccccc21 | inactive | –
Oc1ccccc1N1CCN(c2ncnc3sc(-c4ccccc4)cc23)CC1 | inactive | –
Cc1nn(-c2ccccc2)c(C)c1NC(=O)COc1ccc(Cl)cc1Cl | 16.4 µM (active) | –
NS(=O)(=O)c1ccc(CCNC(=O)Nc2ccc(Cl)cc2)cc1 | inactive | –
CCOc1ccc(NC(=O)COC(=O)C2CCC(=O)N2)c([N+](=O)[O-])c1 (configuration not stated) | inactive | –
Cc1cccc(NS(=O)(=O)c2ccc(C)c(C(=O)NCC(c3ccccc3)N(C)C)c2)c1 (configuration not stated) | inactive | –
CCc1nc(Nc2ccc(NC(C)=O)cc2)c2oc3ccccc3c2n1 | inactive | –
Cn1c2ccccc2c(=O)c2c(O)cccc21 | inactive | –
COc1ccc(CCNC(=O)c2nnc(CS(=O)(=O)c3ccccc3)o2)cc1OC | inactive | –
COc1ccc(-n2nnnc2SCC(=O)c2ccc(OC)c(OC)c2)cc1 | 16.4 µM (active) | –
